# Only some compounds are listed: those with a hit (about 6.1% of all), similar ones and a draw of the others.
# D1 PAM – potentiators of human D1 dopamine receptor; P21728; HEK293 TREx D1 cells, calcium flux, dopamine EC20 potentiation; potentiation, % at 10 µM; actives 0.036% (n = 360,000); in the data active = potentiation above about 30%
# D1 antagonist – antagonists of human D1 dopamine receptor; P21728; HEK293 TREx D1 cells, calcium flux, dopamine EC80; active compounds read low; activity change, negative = inhibition, % at 10 µM; actives 3.2% (n = 360,000); in the data active = activity change below about -30%
#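 HEK293 T-REx cells expressing inducible, force-coupled D1 receptor; no-wash Ca dye, 30–90 min RT. Cmpd → 180 s read at 1 Hz → EC80 DA → 180 s read.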
# D1 ag – activates the human D1 dopamine receptor | HEK293 T-REx D1 cells, calcium flux, agonist mode | activation, % at 2 µM | actives 1% (n = 360,000) | AID 504660; in the data active = activation above about 30%
#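 Inducible HEK293 T-REx D1 cells, force-coupled to calcium signalling, were plated at 4000 cells/well with tetracycline and held overnight at 30 C. After no-wash calcium dye loading, compound-evoked calcium rise over 180 s flagged agonists.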
# DRD3 antagonist – antagonists of human D3 dopamine receptor; P35462; D3R cells, DiscoveRx beta-arrestin luminescence, antagonist mode; active compounds read low; max response, negative = inhibition, %; actives 2.5% (n = 360,000); AID 652054; in the data active = max response below about -50%; inconclusive = no clear call, values can overlap the other calls
# Target sequence (P35462 whole entry, looked up): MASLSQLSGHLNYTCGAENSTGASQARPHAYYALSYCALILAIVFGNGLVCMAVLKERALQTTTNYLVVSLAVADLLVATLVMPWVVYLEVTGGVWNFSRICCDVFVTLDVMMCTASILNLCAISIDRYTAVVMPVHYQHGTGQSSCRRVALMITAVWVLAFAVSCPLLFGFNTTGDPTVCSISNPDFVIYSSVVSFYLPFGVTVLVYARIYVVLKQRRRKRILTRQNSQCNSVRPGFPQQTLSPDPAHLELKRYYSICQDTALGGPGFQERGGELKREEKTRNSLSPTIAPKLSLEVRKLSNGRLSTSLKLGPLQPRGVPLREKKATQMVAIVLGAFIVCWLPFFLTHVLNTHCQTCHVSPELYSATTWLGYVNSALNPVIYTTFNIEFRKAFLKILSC
#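 Cells expressing the human receptor were seeded at 1500 cells/well, incubated overnight at 37 degrees C in 5% CO2, then exposed to library compounds with dopamine controls for 90 minutes at 37 degrees C before luminescent detection.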
# DRD3 agonist – D3 dopamine receptor (human) agonism; P35462; max activation, %; actives 0.58% (n = 410,000); D3R DiscoveRx beta-arrestin cells, luminescence, 90 min; in the data active = max activation above about 30%
#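 Agonist mode: compounds and dopamine controls were applied to plated cells for 90 min at 37 degrees C after an overnight attachment at 1500 cells/well. Luminescent read-out followed 30 - 60 minutes at room temperature with DiscoveRx detection reagent.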
# Numbers stand for hits; – = inactive; ? = inconclusive; · = not tested or not shown.
SMILES,D1 PAM,D1 antagonist,D1 ag,DRD3 antagonist,DRD3 agonist
CC1(C)Cc2c(sc(NC(=O)c3ccc(C(=O)c4ccccc4)cc3)c2C(N)=O)C(C)(C)N1,–,–,112,-50,–
CC(C)(C)OC(=O)C[C@H]1C/C=C\C[C@@H](CC(=O)N(CCO)Cc2ccccc2)C(=O)NC[C@H](c2ccccc2)OC1=O,·,·,·,–,–
CCC(CC)C(=O)NCCc1ccc(S(N)(=O)=O)cc1,–,-42,–,–,–
COC(=O)c1nnn(CC(=O)Nc2c(C)cccc2C)c1N,–,–,–,·,–
O=C(NCc1ccc(F)cc1)c1cnc2n(c1=O)CCS2,–,-36.7,–,–,–
CCOC(=O)c1c(NC(=O)c2noc3c2CC(C(C)(C)C)CC3)sc2c1CCCC2 (stereo unspecified),–,–,–,·,–
CN1CCN(C(c2cccc(Cl)c2)c2ccccc2Cl)CC1 (stereo unspecified),–,–,–,-81,–
CN(CCOc1ccccc1)Cc1ccccc1,·,·,·,-117,–
CC(C)(C)c1ccc(C(=O)NCCOc2ccccc2)cc1,–,-31.4,–,–,–
CCOC(=O)N1CCN(C(=O)CSc2nc3c([nH]c4ccccc43)c(=O)n2CC)CC1,–,-36,–,–,46
O=C(Nc1ccc2oc(-c3cc(Br)ccc3Cl)nc2c1)c1cc2ccccc2o1,–,–,–,·,–
CCc1ccc(NC(=O)c2ccc(F)c(S(=O)(=O)N3CCN(c4ccc(OC)cc4)CC3)c2)cc1,–,-45,–,·,–
COCCN(C(=S)Nc1cccc(C)c1C)C(C)c1ccco1 (stereo unspecified),–,–,–,–,–
CC1CCN(CCCCOc2ccccc2[N+](=O)[O-])CC1,–,–,–,-83,–
O=S(=O)(c1ccc(OCC(O)CN2CCCCC2)cc1)N1CCOCC1 (stereo unspecified),–,–,–,–,–
COC(=O)C1=C(C)NC2=C(C(=O)c3ccccc32)C1c1cccc(OC)c1 (stereo unspecified),–,–,–,–,–
CNC(=S)SCCOc1ccccc1,–,–,–,–,–
Cc1cc(-c2ccc(C(C)C)c(S(=O)(=O)NCCN3CCC(C)CC3)c2)on1,–,–,44.2,–,–
O=C1Nc2cc(C(=O)N3CCOCC3)ccc2SC1N1CCOCC1 (stereo unspecified),–,–,–,–,–
CCOc1ccc(N2C(=O)/C(=C\c3ccc(OC)c(O)c3)S(=O)(=O)C2c2cccc([N+](=O)[O-])c2)cc1 (stereo unspecified),–,-73.2,–,–,–
COc1ccccc1NC(=O)C1=C(C)Nc2c(C(=O)Nc3ccc(F)cc3)cnn2C1c1ccc(Cl)cc1 (stereo unspecified),–,–,–,·,–
Cc1ccc(C)c(CN2C(=O)c3ccccc3S(=O)(=O)c3ccc(C(=O)N4CCCCC4)cc32)c1,–,–,–,·,–
N#C/C(=C\c1ccc(-c2ccc(C(=O)O)cc2)o1)C(=O)Nc1ccccc1C(=O)O,–,–,–,·,–
O=C(NCC1CCCO1)c1cccc(NC(=O)c2ccccc2)c1 (stereo unspecified),–,-31.1,–,–,–
O=C(NCCCN1CCN(c2cccc(Cl)c2)CC1)C1(S(=O)(=O)c2ccc(Cl)cc2)CC1,–,–,–,-56.5,–
SMILES,D1 PAM,D1 antagonist,D1 ag,DRD3 antagonist,DRD3 agonist
CN(CC1COc2ccccc2O1)C(=O)c1cc(COc2c(F)cccc2F)on1 (stereo unspecified),–,-46.3,–,–,–
COc1cc(C(=O)/C=C/c2cccnc2)c([N+](=O)[O-])cc1OC,–,–,–,-73.4,–
CC1(c2ccccc2)NC(=O)N(CC(=O)Nc2ccccc2N2CCCC2)C1=O (stereo unspecified),–,–,38,–,–
COc1ccc(OC)c(CN(CCN2CCOCC2)C(=O)Nc2cccc(Cl)c2)c1,–,-31,–,–,–
Cc1ccc(O)c(CP(=O)(c2ccccc2)c2ccccc2)c1,–,–,–,–,–
O=C1C(Cl)=C(N2CCOCC2)C(=O)N1c1cccc(C(F)(F)F)c1,–,-33.6,–,–,–
O=C(COc1ccc(Cl)cc1Cl)Nc1ccc(C(=O)OC2CCCCC2)cc1,–,–,–,·,–

# Screening results as filed in PubChem BioAssay.
